Rows were chosen to be rich in hits. Some 2.4% of all compounds tested hit in one or more screens of this group.
D2 ag-1 – Beta-Arrestin HTS for Positive Allosteric Modulators of the Human D2 Dopamine Receptor: Agonists. D(2) dopamine receptor (Homo sapiens), P14416. DiscoveRx PathHunter D2 beta-arrestin, luminescence, 90 min; 100% = 57 uM dopamine signal. activation, % (concentration not given with the values). actives 0.084% (n = 360,000). AID 624465, 2012; in the data active = activation above about 40%; inconclusive = between about 15% and that limit
Target sequence (P14416 whole entry, looked up): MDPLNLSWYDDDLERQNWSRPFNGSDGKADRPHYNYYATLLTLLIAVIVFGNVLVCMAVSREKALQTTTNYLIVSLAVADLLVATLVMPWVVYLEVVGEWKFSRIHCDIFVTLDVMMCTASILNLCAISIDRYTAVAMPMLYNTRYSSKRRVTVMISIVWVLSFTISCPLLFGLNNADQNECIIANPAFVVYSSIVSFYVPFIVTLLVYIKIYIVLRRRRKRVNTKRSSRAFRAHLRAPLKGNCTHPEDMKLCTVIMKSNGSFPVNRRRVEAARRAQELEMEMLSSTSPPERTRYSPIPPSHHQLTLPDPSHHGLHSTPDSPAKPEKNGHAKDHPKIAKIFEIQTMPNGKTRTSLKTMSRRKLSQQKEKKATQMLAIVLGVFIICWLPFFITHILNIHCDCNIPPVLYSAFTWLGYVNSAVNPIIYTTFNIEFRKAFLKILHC
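Agonist mode: compounds alone added to overnight-plated D2 PathHunter cells for 90 min at 37 C, with 57 uM final dopamine (EC100) defining full response. Beta-arrestin recruitment detected by chemiluminescent reagent, read after 1 h at ambient temperature.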
D2 ag-2 – HTS Assay for Allosteric Agonists of the Human D2 Dopamine Receptor: Primary Screen for Agonists; HEK293 T-REx D2 cells, calcium flux agonist mode; actives 0.53% (n = 340,000); D(2) dopamine receptor (Homo sapiens), P14416; activation, % at 2 µM;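 active = activation over 3 SD above normal in the single-dose calcium agonist read, cut at about 30% in these data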; also: 0% is about no effect
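HEK293 Trex D2 cells, tetracycline-induced, o/n 30 C 5% CO2; no-wash Ca dye, RT 30–90 min; 10-cycle baseline, 23 nl cpd added, kinetic Ca read 180 s; agonist hits = positive Ca response.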
D2 PAM-1 – HTS Assay for Positive Allosteric Modulators of the Human D2 Dopamine Receptor: Primary Screen for Potentiators | D(2) dopamine receptor (Homo sapiens), P14416 | AID 485347, 2010 | HEK293 T-REx D2, calcium flux, EC20 dopamine potentiation | actives 0.34% (n = 340,000) | potentiation, % at 10 µM;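 active = potentiation over 3 SD above the plate norm, cut at about 30% in these data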; also: 0% is about no effect
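Using a no-wash calcium dye in inducible, force-coupled HEK293 Trex cells expressing D2, we tracked fluorescence each second for 180 s after compound, then for 180 s after EC20 dopamine to detect augmented signalling.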
D2 antag – HTS Assay for Allosteric Antagonists of the Human D2 Dopamine Receptor: Primary Screen for Antagonists | D(2) dopamine receptor (Homo sapiens), P14416 | HEK293 TREx D2 cells, calcium flux, dopamine EC80 | inhibition, % at 10 µM | actives 2% (n = 340,000) | AID 485344, 2010; in the data active = inhibition above about 30%; inactive = below that, where a call was filed; also: 0% is about no effect
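In this primary screen, negative modulation is detected by tracking calcium flux after an EC80 dopamine challenge in inducible HEK293 T-REx D2 cells preexposed to test compound for 180 s.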
D2 PAM-2 – Beta-Arrestin HTS for Positive Allosteric Modulators of the Human D2 Dopamine Receptor: Potentiators; potentiation, % (no concentration beside the values); actives 0.23% (n = 360,000); DiscoveRx D2 beta-arrestin cells, luminescence, 90 min; 100% = 57 uM dopamine signal; in the data active = potentiation above about 50%; inconclusive = mostly about 30% to 49%
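D2 cells co-treated with compound plus 50 nM dopamine (EC20) for 90 min at 37 deg C to detect potentiation. Beta-arrestin recruitment was read as enzyme-fragment luminescence after 1 h at ambient temperature. Full response was set by 57 uM dopamine.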
* = called active by the depositor.

Screening O=C(Cn1c2[n+](c3ccc(C(F)(F)F)cc31)CCCCC2)c1cccc([N+](=O)[O-])c1 returned D2 ag-1 -7.6, D2 ag-2 0.6, D2 PAM-1 -22.1, D2 antag 35.3* and D2 PAM-2 -20.5.
`CCOc1ccc(C(=O)NCCC2=CCCCC2)cc1OCC` gave D2 ag-1 1.8, D2 ag-2 -1.1, D2 PAM-1 -29.6, D2 antag 37.5* and D2 PAM-2 -22.7.
Screening Cc1ccc(Cl)cc1N1CCN(CCNC(=O)Nc2ccccc2Cl)CC1 returned D2 ag-2 0.5 and D2 PAM-1 -26.5.
For CCOC(=O)Cn1c(=O)n(CC2CCCO2)c2nc(-c3ccccc3F)nc(C(N)=O)c21 (stereo unspecified) the results were D2 ag-2 -0.3 and D2 PAM-1 -0.5.
Screening N#C/C(=C\c1c(Cl)cccc1Cl)c1nc2ccccc2o1 returned D2 ag-1 inconclusive, D2 ag-2 0.7, D2 PAM-1 5.5, D2 antag -6.4 and D2 PAM-2 57.9*.
`N/C(=N\OC(=O)c1ccc(Cl)cc1Cl)c1ccccc1` gave D2 ag-1 inconclusive, D2 ag-2 -0.6, D2 PAM-1 -1.2, D2 antag 14.6 and D2 PAM-2 inconclusive.
For O=C1/C(=C/c2ccc(N3CCCC3)cc2)NC(=S)N1C1CC1 the results were D2 ag-1 -0.9, D2 ag-2 47.9*, D2 PAM-1 -12.3, D2 antag -19.6 and D2 PAM-2 -15.9.
For O=C1c2ccncc2C(=O)N1c1cccc(Cl)c1 the results were D2 ag-1 -0.8, D2 ag-2 -0.1, D2 PAM-1 -2.8, D2 antag 4.9 and D2 PAM-2 -7.0.
For CN(C)S(=O)(=O)c1cccc(C(=O)NCCNC(=O)c2cccc(S(=O)(=O)N(C)C)c2)c1 the results were D2 ag-1 -4.8, D2 ag-2 -0.8, D2 PAM-1 16.8, D2 antag -5.0 and D2 PAM-2 -7.5.
For O=C(Nc1cccc(OC(F)(F)F)c1)c1cccc2c(-c3cccnc3)coc12 the results were D2 ag-1 10.3 and D2 PAM-2 -16.2.
CC(Sc1nc2c(c(=O)[nH]1)CCCC2)C(=O)Nc1cc(C(F)(F)F)ccc1Cl (stereo unspecified) was read as D2 ag-2 1.0 and D2 PAM-1 -14.3.
CCOc1ccc2ccccc2c1/C=N\NC(=O)c1ccc([N+](=O)[O-])cc1 was read as D2 ag-1 13.8, D2 ag-2 0.1, D2 PAM-1 -21.1, D2 antag 39.5* and D2 PAM-2 -11.6.
`O=C1C2CCCN2C(c2cccc(Br)c2)N1c1ccc(F)cc1` (stereo unspecified) gave D2 ag-1 0.1, D2 ag-2 -1.1, D2 PAM-1 -5.5, D2 antag 37.7* and D2 PAM-2 -2.3.
`CCc1noc(C)c1C(=O)NNC(=O)c1nn(C)c(=O)c2ccccc12` gave D2 ag-1 -3.4, D2 ag-2 0.1, D2 PAM-1 -6.2, D2 antag 56.7* and D2 PAM-2 -1.5.
Screening Cc1ccc(-c2nc(CS(=O)CC(=O)NCCN3CCCC3)c(C)o2)cc1 (stereo unspecified) returned D2 ag-1 -5.0, D2 ag-2 -0.9, D2 PAM-1 -7.2, D2 antag -5.0 and D2 PAM-2 -3.8.
CN(CCOc1cccc(C(F)(F)F)c1)Cc1ccccc1 was read as D2 ag-1 -6.7 and D2 PAM-2 -19.8.
Screening CC(=O)c1cccc(NC(=O)c2ccc(C)c(S(=O)(=O)N3CCOCC3)c2)c1 returned D2 ag-1 -1.0, D2 ag-2 1.0, D2 PAM-1 9.0, D2 antag 49.8* and D2 PAM-2 -3.1.
Screening COc1ccc2c(CC(=O)Nc3ccc(C)cc3)coc2c1 returned D2 ag-2 -0.7 and D2 PAM-1 -11.6.
Screening CC1CC(C)(C)NC(=S)N1CCC(=O)NCCc1ccc(Cl)cc1 (stereo unspecified) returned D2 ag-1 -3.4, D2 ag-2 -2.4, D2 PAM-1 -8.8, D2 antag 34.7* and D2 PAM-2 -5.9.
Cc1nnc(SC(C)C(=O)Nc2ccc3ccccc3c2)[nH]c1=O (stereo unspecified) was read as D2 ag-1 -0.1, D2 ag-2 -3.1, D2 antag -8.4 and D2 PAM-2 1.7.
For Cc1ccc(N=C(NOC(=O)c2ccccc2)c2nonc2N)c(C)c1 the results were D2 ag-1 10.5, D2 ag-2 0.1, D2 PAM-1 -1.5, D2 antag -19.2 and D2 PAM-2 95.3*.
Screening CCOc1ccc(S(=O)(=O)N2CCN(CC(O)COc3cccc([N+](=O)[O-])c3)CC2)cc1 (stereo unspecified) returned D2 ag-1 0.7, D2 ag-2 0.2, D2 PAM-1 9.3, D2 antag -28.3 and D2 PAM-2 -2.5.
Screening CCCCC(=O)N/N=C/c1ccc(N2CCOCC2)c([N+](=O)[O-])c1 returned D2 ag-1 -0.9, D2 ag-2 1.4, D2 PAM-1 8.1, D2 antag 59.1* and D2 PAM-2 -5.1.
For COc1ccc(Cl)cc1NS(=O)(=O)c1cccc(C(=O)NCC(c2ccco2)N(C)C)c1 (stereo unspecified) the results were D2 ag-1 -2.9, D2 ag-2 0.3, D2 PAM-1 -19.1, D2 antag 60.4* and D2 PAM-2 -42.8.
Screening COc1ccc(C2c3c(n(C)c4ccccc34)C(=O)N2CC(=O)Nc2ccccc2Cl)cc1 (stereo unspecified) returned D2 PAM-1 12.5.
`CC1=C(C(=O)OCC2CCCO2)C(c2coc3ccc(Cl)cc3c2=O)C2=C(CCCC2=O)N1` (stereo unspecified) gave D2 ag-1 -0.8, D2 ag-2 -0.3, D2 PAM-1 22.6, D2 antag 0.9 and D2 PAM-2 -26.1.
For O=C(/C=C/c1cccc(Br)c1)NC1CCN(Cc2ccccc2)CC1 the results were D2 ag-1 -1.6, D2 ag-2 0.9, D2 PAM-1 -25.1, D2 antag 71.8* and D2 PAM-2 -23.5.
COc1ccc(OC)c(S(=O)(=O)Nc2ccc(O)c3ccccc23)c1 was read as D2 ag-1 inconclusive, D2 ag-2 -0.1, D2 PAM-1 0.4, D2 antag -15.3 and D2 PAM-2 88.6*.
`Cc1cc(OCC(=O)O/N=C(\N)c2ccccc2)ccc1Br` gave D2 ag-1 7.3, D2 ag-2 30.2*, D2 PAM-1 -10.7, D2 antag 1.5 and D2 PAM-2 0.4.
Screening COc1cc(C(=O)NCCc2ccc(S(=O)(=O)N3CCCC3)cc2)cc(OC)c1OC returned D2 ag-1 -18.7, D2 ag-2 0.1, D2 PAM-1 -29.1, D2 antag 58.0* and D2 PAM-2 -7.0.
For CCC(C)c1ccc(OCC(=O)Nc2ccc(-c3nc4ncccc4o3)cc2)cc1 (stereo unspecified) the results were D2 ag-2 0.1 and D2 PAM-1 -0.5.

Assay outcomes from PubChem BioAssay.
